From PubChem BioAssay AID588664 (The Scripps Research Institute Molecular Screening Center, 2011) come the findings set out here.

Among all 360,000 compounds or so, about 1,400 (0.39%) were called active. Rule as the data show it: active = inhibition above about 5% (passing the limit was not always enough); inactive = the rest. Shown is part of a subset that was picked to be rich in actives.

For this assay, the target named is Tyrosine-protein kinase ABL1 (Homo sapiens) + Ras and Rab interactor 1 (Homo sapiens) (UniProt P00519+Q13671). Put plainly: inhibitors of Rin1-Abl protein binding, primary screen, biochemical, TR-FRET (AID 588664). To be noted: at 7.35 µM, hits give high values.
Tyrosine-protein kinase ABL1 (Homo sapiens) + Ras and Rab interactor 1 (Homo sapiens), sequence (P00519 whole entry, looked up): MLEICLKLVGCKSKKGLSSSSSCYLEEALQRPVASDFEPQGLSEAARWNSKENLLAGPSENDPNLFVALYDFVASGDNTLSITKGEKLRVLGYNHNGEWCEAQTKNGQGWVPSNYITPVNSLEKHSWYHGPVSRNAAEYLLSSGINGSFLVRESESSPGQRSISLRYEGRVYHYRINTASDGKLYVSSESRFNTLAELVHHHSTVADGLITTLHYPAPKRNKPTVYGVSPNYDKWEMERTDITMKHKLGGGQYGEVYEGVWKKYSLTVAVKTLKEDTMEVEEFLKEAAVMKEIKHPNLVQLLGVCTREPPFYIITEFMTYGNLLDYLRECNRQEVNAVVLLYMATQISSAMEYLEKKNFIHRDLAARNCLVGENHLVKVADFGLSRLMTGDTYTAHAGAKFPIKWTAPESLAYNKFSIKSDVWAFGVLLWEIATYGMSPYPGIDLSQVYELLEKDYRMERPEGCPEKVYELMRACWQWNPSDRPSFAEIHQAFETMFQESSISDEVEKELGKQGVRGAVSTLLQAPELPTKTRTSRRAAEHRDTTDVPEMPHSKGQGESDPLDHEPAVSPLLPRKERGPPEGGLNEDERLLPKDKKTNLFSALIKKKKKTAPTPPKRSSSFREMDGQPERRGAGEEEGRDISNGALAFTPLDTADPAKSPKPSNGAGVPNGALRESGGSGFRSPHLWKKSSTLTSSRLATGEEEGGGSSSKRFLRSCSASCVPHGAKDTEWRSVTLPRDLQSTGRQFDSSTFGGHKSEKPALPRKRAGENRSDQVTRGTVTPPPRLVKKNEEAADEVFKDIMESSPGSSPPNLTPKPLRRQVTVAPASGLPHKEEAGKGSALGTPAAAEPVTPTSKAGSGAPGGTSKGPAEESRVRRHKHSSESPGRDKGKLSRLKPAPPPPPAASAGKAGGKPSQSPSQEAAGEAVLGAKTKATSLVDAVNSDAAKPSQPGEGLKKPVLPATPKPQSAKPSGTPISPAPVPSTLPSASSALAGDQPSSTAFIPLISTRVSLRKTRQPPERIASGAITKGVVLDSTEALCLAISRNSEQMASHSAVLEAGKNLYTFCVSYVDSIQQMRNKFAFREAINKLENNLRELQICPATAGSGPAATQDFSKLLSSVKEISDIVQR
Tyrosine-protein kinase ABL1 (Homo sapiens) + Ras and Rab interactor 1 (Homo sapiens), sequence (Q13671 whole entry, looked up): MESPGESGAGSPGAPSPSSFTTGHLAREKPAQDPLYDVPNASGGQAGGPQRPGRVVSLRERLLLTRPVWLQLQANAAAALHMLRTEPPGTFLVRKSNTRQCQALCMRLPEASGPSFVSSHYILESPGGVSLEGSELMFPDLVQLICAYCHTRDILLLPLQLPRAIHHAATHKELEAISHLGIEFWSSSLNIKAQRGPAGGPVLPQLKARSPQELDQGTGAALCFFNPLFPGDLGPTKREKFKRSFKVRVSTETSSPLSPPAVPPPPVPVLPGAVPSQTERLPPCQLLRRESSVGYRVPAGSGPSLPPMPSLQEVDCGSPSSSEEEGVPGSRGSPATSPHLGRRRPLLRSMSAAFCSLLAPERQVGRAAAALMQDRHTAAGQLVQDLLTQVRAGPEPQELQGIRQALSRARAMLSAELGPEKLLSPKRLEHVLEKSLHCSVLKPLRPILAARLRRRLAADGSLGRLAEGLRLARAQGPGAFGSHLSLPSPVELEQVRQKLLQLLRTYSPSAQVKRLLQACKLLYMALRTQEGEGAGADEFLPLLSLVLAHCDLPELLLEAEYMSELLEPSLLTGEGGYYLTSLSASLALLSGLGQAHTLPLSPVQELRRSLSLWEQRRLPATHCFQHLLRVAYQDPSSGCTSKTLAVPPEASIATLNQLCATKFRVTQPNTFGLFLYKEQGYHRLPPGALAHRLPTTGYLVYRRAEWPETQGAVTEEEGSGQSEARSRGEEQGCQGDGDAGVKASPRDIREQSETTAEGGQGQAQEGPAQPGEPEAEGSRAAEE
In the case of `CCC(C)C(=O)Nc1ccccc1N1CCN(c2ccc(F)cc2)CC1` (stereo not given), the inhibition is 1.3% (inactive).
The same measure for `Cc1cc(NC(=O)CSCC(=O)NC(C)c2ccccc2)no1` (stereo not given): 9.74% (active); for `CCN(Cc1ccccc1)C(=O)CCS(=O)(=O)c1ccc2c(c1)oc(=O)n2C`: -4.23% (inactive); for `Cc1ccc(NC(=O)OCCNC(=O)c2ccncc2)cc1`: 1.62% (inactive).
Then `CC(=O)c1ccc(NC(=O)c2sc3nc4n(c(=O)c3c2C)CCCCC4)cc1`, with 0.85% (inactive); and `Cc1cc(C)n(CCNCc2c(C(=O)N3C[C@@H](C)O[C@@H](C)C3)nc3ccc(Cl)cn23)n1`, with 5.28% (inactive).
`CSc1ncnc2c1ncn2CC(=O)C1CCC2C3CCC4=CC(=O)CCC4(C)C3CCC12C` (stereo not given): the inhibition was 13.2% (active).
Then `Cc1ccc(C2CC(c3cccc(C)c3)n3nc(N)nc3N2)cc1` (stereo not given), with -1.41% (inactive); and `O=C(c1ccc(NS(=O)(=O)c2ccc3[nH]c(=O)[nH]c3c2)cc1)N1CCCCC1`, with 2.64% (inactive).
Consider `CCCS(=O)(=O)Nc1c(C(=O)O)[nH]c2ccccc12`, for which the inhibition was 0.58% (inactive).
Then `NC(=O)C[C@@H]1NC(=O)CNC(=O)c2cc([N+](=O)[O-])cc(I)c2NCCC(C(N)=O)NC1=O` (stereo not given in full), with -0.35% (inactive).
Then `COc1ccc(C(CNC(=O)c2cc3c(s2)CCCC3)N2CCOCC2)cc1` (stereo not given), with -1.94% (inactive); and `Cc1ccccc1N1CCN(C(=O)c2cccnc2)CC1`, with 1.88% (inactive); and `CC1(C)C=Cc2c(ccc3c2OC[C@@H](c2ccc(O)cc2O)C3)O1`, with -2.38% (inactive).
With `COc1ccc([N+](=O)[O-])cc1NC(=O)COC(=O)/C=C/c1ccco1`, the inhibition was -3.75% (inactive).
As to `O=C(CSc1nc(C2CC2)nc2ccccc12)Nc1cccc(O)c1`, the inhibition was -0.76% (inactive).
On to `Cc1cccc(CN2CCN(C3CN(Cc4ccccc4)S(=O)(=O)C3)CC2)c1` (stereo not given), for which the inhibition was 5.69% (inactive).
Then `NS(=O)(=O)c1ccc(CCNC(=O)Nc2ccc(Cl)cc2)cc1`, with 7.48% (active).
Then `C=CCNC(=O)c1ccccc1NC(=O)c1ccc(Cl)c(S(=O)(=O)Nc2cccc(C)c2C)c1`, with 3.96% (inactive); and `Cc1ccccc1CN1C[C@@H]2C[C@@H](c3cn(C)nc3-c3ccccc3)N3CCC[C@@]23C1=O`, with -1.71% (inactive).
The same measure for `OCC[C@H]1C[C@@H](O)[C@H](O)[C@@]2(OCCc3ccccc32)O1`: 1.02% (inactive).
On to `CN(CC(=O)NCCc1ccc(S(N)(=O)=O)cc1)CC(=O)Nc1ccc(Cl)cc1`, for which the inhibition was 2.85% (inactive).
Then `Oc1c(CN2CCN(c3ccc(F)cc3)CC2)cc(Cl)c2cccnc12`, with 5.47% (active); and `COc1cccc(N2C(=O)C3CCCN3C2c2ccc(F)cc2)c1` (stereo not given), with 1.17% (inactive).
The same measure for `CCc1cc2c(NC(Cc3ccccc3)C(=O)O)ncnc2s1` (stereo not given): -0.92% (inactive).

Broadly, the inhibition is the change of the read-out against control, counted positive when it falls.
